# Measured values from PMC12820563, “FoxP3 forms a head-to-head dimer in vivo and stabilizes its multimerization on adjacent microsatellites”.
# The full ranking holds about 16,000 sequences; the median of “rpm ratio (pull-down/input)” is about 0.5, and the highest 2% start at about 5.5. For the sample, the highest values were picked, then their nearest neighbours and some sequences at random.
# Target: T1, MBP-FoxP3dN (Mus musculus, UniProt Q99JB6 188-423)
# T1 sequence: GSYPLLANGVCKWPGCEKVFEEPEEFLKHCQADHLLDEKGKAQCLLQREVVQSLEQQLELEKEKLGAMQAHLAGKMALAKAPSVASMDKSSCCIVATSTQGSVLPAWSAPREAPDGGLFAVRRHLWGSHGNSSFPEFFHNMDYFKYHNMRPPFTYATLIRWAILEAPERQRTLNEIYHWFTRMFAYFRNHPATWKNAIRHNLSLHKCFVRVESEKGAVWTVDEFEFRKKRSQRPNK
# Assay: PD-seq (MBP pull-down with sequencing); 20 mM Tris-HCl pH 7.5, 100 mM NaCl, 1.5 mM MgCl2, 0.4 uM protein, 0.1 uM dsDNA library, 30 min, room temperature, amylose pull-down; high values mean tight binding
# Details: protein: recombinant; tags: His6-MBP; chain copies: 2; dsDNA, one strand shown
# How it was run: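 The N-terminus-lacking fragment of mouse FoxP3 or FoxP1 carried a His6-MBP tag and was expressed in E. coli. At 0.4 µM it was incubated with 0.1 µM Klenow-filled degenerate double-stranded DNA library for 30 min at room temperature in Tris pH 7.5 buffer with NaCl and MgCl2, and complexes were caught on amylose resin, washed three times, released with proteinase K, PCR-barcoded and Illumina-sequenced. Binding is reads-per-million enrichment of pull-down over input with replicates pooled.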
row,Sequence,binding signal
1,GATGATTGTTCTCCCAGCTGATGAATTTTTGTATTCGAGTAAACAAATTTTCCTAATCTTTCTGTTCAAGCGCCATCTAC,2.57 RPM ratio (pull-down/input)
2,GATGATTGTTCTCCCAGCTGATGAATTGCATTTTTCGAGTAAACAAATTTTCCTAATCTTTCTGTTCAAGCGCCATCTAC,3.02 RPM ratio (pull-down/input)
3,GATGATTGTTCTCCCAGCTGATGAATTGCAATCATCGAGTAAACAAATTTTCCTAATCTTTCTGTTCAAGCGCCATCTAC,2.79 RPM ratio (pull-down/input)
4,GATGATTGTTCTCCCAGCTGATGAATTTCGTGAATCGAGTAAACAAATTTTCCTAATCTTTCTGTTCAAGCGCCATCTAC,0.281 RPM ratio (pull-down/input)
5,GATGATTGTTCTCCCAGCTGATGAATTATAACCGTCGAGTAAACAAATTTTCCTAATCTTTCTGTTCAAGCGCCATCTAC,0.364 RPM ratio (pull-down/input)
6,GATGATTGTTCTCCCAGCTGATGAATTCCGCGCATCGAGTAAACAAATTTTCCTAATCTTTCTGTTCAAGCGCCATCTAC,1.39 RPM ratio (pull-down/input)
7,GATGATTGTTCTCCCAGCTGATGAATTTCGCTTGTCGAGTAAACAAATTTTCCTAATCTTTCTGTTCAAGCGCCATCTAC,3.29 RPM ratio (pull-down/input)
8,GATGATTGTTCTCCCAGCTGATGAATTTTGTGCATCGAGTAAACAAATTTTCCTAATCTTTCTGTTCAAGCGCCATCTAC,2.27 RPM ratio (pull-down/input)
9,GATGATTGTTCTCCCAGCTGATGAATTGGTTACCTCGAGTAAACAAATTTTCCTAATCTTTCTGTTCAAGCGCCATCTAC,0.673 RPM ratio (pull-down/input)
10,GATGATTGTTCTCCCAGCTGATGAATTTTTATTTTCGAGTAAACAAATTTTCCTAATCTTTCTGTTCAAGCGCCATCTAC,0.838 RPM ratio (pull-down/input)
11,GATGATTGTTCTCCCAGCTGATGAATTTATATACTCGAGTAAACAAATTTTCCTAATCTTTCTGTTCAAGCGCCATCTAC,3.39 RPM ratio (pull-down/input)
12,GATGATTGTTCTCCCAGCTGATGAATTCGTTTGTTCGAGTAAACAAATTTTCCTAATCTTTCTGTTCAAGCGCCATCTAC,5.83 RPM ratio (pull-down/input)
13,GATGATTGTTCTCCCAGCTGATGAATTGTGCGTGTCGAGTAAACAAATTTTCCTAATCTTTCTGTTCAAGCGCCATCTAC,6.18 RPM ratio (pull-down/input)
14,GATGATTGTTCTCCCAGCTGATGAATTAGGTCCTTCGAGTAAACAAATTTTCCTAATCTTTCTGTTCAAGCGCCATCTAC,0.354 RPM ratio (pull-down/input)
15,GATGATTGTTCTCCCAGCTGATGAATTTGTATGGTCGAGTAAACAAATTTTCCTAATCTTTCTGTTCAAGCGCCATCTAC,6.04 RPM ratio (pull-down/input)
16,GATGATTGTTCTCCCAGCTGATGAATTATGCCTGTCGAGTAAACAAATTTTCCTAATCTTTCTGTTCAAGCGCCATCTAC,5.87 RPM ratio (pull-down/input)
17,GATGATTGTTCTCCCAGCTGATGAATTTTTACGATCGAGTAAACAAATTTTCCTAATCTTTCTGTTCAAGCGCCATCTAC,0.226 RPM ratio (pull-down/input)
18,GATGATTGTTCTCCCAGCTGATGAATTAAGTCGCTCGAGTAAACAAATTTTCCTAATCTTTCTGTTCAAGCGCCATCTAC,0.441 RPM ratio (pull-down/input)

row,Sequence,binding signal
1,GATGATTGTTCTCCCAGCTGATGAATTGTGCCTTTCGAGTAAACAAATTTTCCTAATCTTTCTGTTCAAGCGCCATCTAC,6.1 RPM ratio (pull-down/input)
2,GATGATTGTTCTCCCAGCTGATGAATTCTTTTTGTCGAGTAAACAAATTTTCCTAATCTTTCTGTTCAAGCGCCATCTAC,0.437 RPM ratio (pull-down/input)
3,GATGATTGTTCTCCCAGCTGATGAATTTCGCATCTCGAGTAAACAAATTTTCCTAATCTTTCTGTTCAAGCGCCATCTAC,6.74 RPM ratio (pull-down/input)
4,GATGATTGTTCTCCCAGCTGATGAATTTATTGTTTCGAGTAAACAAATTTTCCTAATCTTTCTGTTCAAGCGCCATCTAC,6.4 RPM ratio (pull-down/input)
5,GATGATTGTTCTCCCAGCTGATGAATTTTGGCATTCGAGTAAACAAATTTTCCTAATCTTTCTGTTCAAGCGCCATCTAC,5.56 RPM ratio (pull-down/input)
6,GATGATTGTTCTCCCAGCTGATGAATTGTGTTAGTCGAGTAAACAAATTTTCCTAATCTTTCTGTTCAAGCGCCATCTAC,5.98 RPM ratio (pull-down/input)
7,GATGATTGTTCTCCCAGCTGATGAATTGCATTCTTCGAGTAAACAAATTTTCCTAATCTTTCTGTTCAAGCGCCATCTAC,4.62 RPM ratio (pull-down/input)
8,GATGATTGTTCTCCCAGCTGATGAATTTGGTTAGTCGAGTAAACAAATTTTCCTAATCTTTCTGTTCAAGCGCCATCTAC,2.03 RPM ratio (pull-down/input)
9,GATGATTGTTCTCCCAGCTGATGAATTTCTTAGGTCGAGTAAACAAATTTTCCTAATCTTTCTGTTCAAGCGCCATCTAC,0.273 RPM ratio (pull-down/input)
10,GATGATTGTTCTCCCAGCTGATGAATTCTTTGATTCGAGTAAACAAATTTTCCTAATCTTTCTGTTCAAGCGCCATCTAC,0.276 RPM ratio (pull-down/input)
11,GATGATTGTTCTCCCAGCTGATGAATTGCTCAAATCGAGTAAACAAATTTTCCTAATCTTTCTGTTCAAGCGCCATCTAC,0.408 RPM ratio (pull-down/input)
12,GATGATTGTTCTCCCAGCTGATGAATTTTGTGTCTCGAGTAAACAAATTTTCCTAATCTTTCTGTTCAAGCGCCATCTAC,4.27 RPM ratio (pull-down/input)
13,GATGATTGTTCTCCCAGCTGATGAATTGATTTGTTCGAGTAAACAAATTTTCCTAATCTTTCTGTTCAAGCGCCATCTAC,3.85 RPM ratio (pull-down/input)
14,GATGATTGTTCTCCCAGCTGATGAATTAAGTGAATCGAGTAAACAAATTTTCCTAATCTTTCTGTTCAAGCGCCATCTAC,0.328 RPM ratio (pull-down/input)
15,GATGATTGTTCTCCCAGCTGATGAATTGTGATTGTCGAGTAAACAAATTTTCCTAATCTTTCTGTTCAAGCGCCATCTAC,4.91 RPM ratio (pull-down/input)
16,GATGATTGTTCTCCCAGCTGATGAATTGGTATGGTCGAGTAAACAAATTTTCCTAATCTTTCTGTTCAAGCGCCATCTAC,1.45 RPM ratio (pull-down/input)
17,GATGATTGTTCTCCCAGCTGATGAATTTATGTTATCGAGTAAACAAATTTTCCTAATCTTTCTGTTCAAGCGCCATCTAC,3.24 RPM ratio (pull-down/input)
18,GATGATTGTTCTCCCAGCTGATGAATTCCTAACTTCGAGTAAACAAATTTTCCTAATCTTTCTGTTCAAGCGCCATCTAC,0.231 RPM ratio (pull-down/input)
